# An excerpt weighted towards active compounds, which were near 3% of everything screened.
# Sm TGR block – qHTS Assay for the Inhibitors of Schistosoma Mansoni Peroxiredoxins; AID 485364, 2010; hit rate 3% among 360,000; Potency, µM (series often up to 114 µM), for inactives: at the top dose activity change, negative = inhibition, hits mostly inhibitors; purified TGR, DTNB reduction, TNB absorbance 405 nm; note: nearly all actives have a fitted effect of over 60% in size
#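 TGR 20 nM + NADPH 100 uM (dispensed conc.), cpd preinc 15 min RT; start with NADPH (500 uM addition) then DTNB (15 mM addition). Kinetic TNB absorbance, 405 nm filter. Four-parameter Hill fit across titration.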
# TbPYK inhibitor – qHTS of Trypanosoma Brucei Inhibitors; Potency, µM (titrated, usually from 76.8 µM), for inactives: at the highest dose activity, negative = inhibition, usual class: inhibitors; hit rate 0.12% among 410,000; pyruvate kinase (Trypanosoma brucei), Q57TT1; TbPYK enzyme, Kinase-Glo Plus ATP luminescence, 45 min; note: nearly all actives have a fitted effect of over 50% in size
#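 TbPYK + substrate in 50 mM TEA pH 7.2, 100 mM KCl, 10 mM MgCl2, 0.05% BSA, 0.01% Tween-20; cpd pinned; ADP 130 uM final; 45 min RT; Kinase-Glo Plus 10 min; luminescence endpoint.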
# LmPK inh – qHTS Assay for Inhibitors of Leishmania Mexicana Pyruvate Kinase (LmPK); Q27686; purified LmPK, Kinase-Glo ATP luminescence, 1 h; Potency, µM (titrated, usually from 57.5 µM), inactives show at the highest dose activity change, negative = inhibition, usual class: inhibitors; hit rate 0.37% among 290,000; AID 1721, 2009
# Target sequence (Q27686 whole entry, looked up): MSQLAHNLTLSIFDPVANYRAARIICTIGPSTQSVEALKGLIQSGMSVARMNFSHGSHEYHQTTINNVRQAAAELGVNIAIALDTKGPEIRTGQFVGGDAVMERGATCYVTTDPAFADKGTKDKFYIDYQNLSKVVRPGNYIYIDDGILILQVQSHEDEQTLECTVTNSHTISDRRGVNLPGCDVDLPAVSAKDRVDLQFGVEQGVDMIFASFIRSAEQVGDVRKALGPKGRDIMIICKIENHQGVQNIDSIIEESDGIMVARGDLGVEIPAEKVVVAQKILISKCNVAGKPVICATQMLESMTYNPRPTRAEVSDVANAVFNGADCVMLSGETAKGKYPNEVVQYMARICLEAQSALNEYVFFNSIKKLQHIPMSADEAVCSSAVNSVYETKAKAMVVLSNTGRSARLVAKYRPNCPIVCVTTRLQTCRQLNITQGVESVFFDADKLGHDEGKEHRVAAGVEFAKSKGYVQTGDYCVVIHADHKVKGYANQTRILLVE
#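 Screened at intermediate enzyme activity to detect both inhibitors and activators: LmPK at 0.1 nM, with a 0.5 nM enzyme column as activation reference. PEP 0.5 mM, ADP 0.1 mM; ATP detected by luminescence after 1 h.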
# RE007 growth inh – qHTS Assay for Inhibitors of the HIV-1 protein Vpr | S. pombe RE007 Vpr strain, BacTiter-Glo ATP luminescence, 24 h | Potency, µM (top dose mostly 92.2 µM), for the others: at the highest dose activity change, negative = less growth, usual class: inhibitors | hit rate 0.21% among 360,000 | AID 651644, 2012; active = well fitted falling curve with a large enough effect; inconclusive = small, poorly fitted or top-dose-only effect; inactive = no such curve, though single readings can be large or run the other way; note: nearly all actives have a fitted effect of over 50% in size
#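 Fission yeast RE007 carrying one integrated HIV-1 vpr copy, seeded at OD 0.01 in PMG+AL medium with 23 nL pinned compound. Grown 24 h at 30 degrees; viability read by BacTiter-Glo luminescence after 5 min.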
# * = called active by the depositor; ? = inconclusive; . = not tested or not shown; ! = not active in a repeat; [ ] = remark or other dose. Unless noted, calls come from the whole dose curve; as a rule, active = well fitted curve in the direction sought with a large enough effect; inconclusive = small, poorly fitted or top-dose-only effect, or another doubt; inactive = no such curve, though single readings can be large; an effect the other way counts as inactive or inconclusive. % is set by controls: 0 for no effect and ±100 for the full control effect; potency is the fitted concentration of half-maximal effect.
SMILES,Sm TGR block,TbPYK inhibitor,LmPK inh,RE007 growth inh
O=C(/C(=C/c1ccncc1)n1ccnc1)c1ccc(Cl)cc1Cl,-29%,-3%,4%,-2%
C/C(=C\c1ccccc1)C1Nc2cccc3cccc(c23)N1,13µM*,.,.,.
CCC(=O)OC1(C)C(=O)C2=COC(c3ccc(OC)cc3)=CC2=C(Br)C1=O (configuration not stated),11µM*,-24%,-22%,?
COc1ccc(NC(=O)C(C)N(c2ccccc2)S(C)(=O)=O)cc1 (configuration not stated),3%,-3%,.,.
Cn1c(=O)c2c(nc(SCC(=O)Nc3ccc(OC(F)(F)F)cc3)n2Cc2cccc(C(F)(F)F)c2)n(C)c1=O,-6%,7%,.,.
O=C(COc1ccc2c(c1)OCO2)Nc1nccs1,-8%,?,14µM*,1%
CCC1(CC)NC(=O)N(CC(=O)NC(=O)NCc2ccccc2)C1=O,22µM*,-9%,0%,-4%
Nc1cc(N)nc(SCC(=O)NCc2ccco2)n1,-4%,6%,5%,-16%
Cc1ccc(S(=O)(=O)Nc2cc(Cl)c(O)cc2C)cc1,50µM*,2%,8%,8%
O=C(NC(=S)Nc1cccc2c(O)cccc12)c1ccco1,25µM*,-2%,-3%,-17%
CC(C)(C)OC(=O)N1CCc2onc(-c3ccc(-n4cc(C5=CCCCC5)nn4)cc3)c2C1=O,.,.,.,-8%
COc1ccc(-c2cc(=O)oc3c4c(ccc23)OCN(Cc2cccc(OC)c2)C4)cc1,1%,-4%,.,.
CC(C)=CCC/C(C)=C/CC/C(C)=C/CCC(=O)OC/C=C(\C)CCC=C(C)C,.,3%,.,.
COc1ccc(C(=O)n2nc(-c3ccco3)nc2NCc2cccs2)cc1,11µM*,-18%,.,.
CN(CCCNC(=O)c1cc2c(Cl)nc3ccccc3c2s1)Cc1ccccc1,20µM*!,-13%,11%,-26%
Cc1ccc(C)c(N2CCN(C(=O)c3ccc4nc(N5CCOCC5)sc4c3)CC2)c1,-25%,0%,2%,21%
COc1cc(-c2nc(S(=O)(=O)c3ccc(Br)cc3)c(N3CCOCC3)o2)cc(OC)c1OC,2%,0%,.,.
CC(C)c1ccc(Nc2ncnc3onc(-c4ccc(F)cc4)c23)cc1,-7%,1%,.,.
CN1C(=O)NC(c2ccccc2)C2=C1CN(CCc1ccccc1)C2=O (configuration not stated),?,5%,-2%,-16%
CCOC(=O)c1ccc(N2C(=O)CC(Sc3nc(C)cc(C)n3)C2=O)cc1 (configuration not stated),-19%,-1%,-4%,7%
COc1ccc(NC(=O)N2CCCc3ccccc32)cc1,-9%,-4%,-6%,-10%
COc1ccc2nc3oc(C(=O)N4CCN(c5cccc(Cl)c5)CC4)cc3cc2c1,3%,0%,0%,11%
N=C(N)c1ccc(OCCCOc2ccc(C(=N)N)cc2)cc1,.,-4%,.,.
Oc1[nH]c2ccc(Br)cc2c1N=NC(=S)N1CCOCC1,20%,?,22µM*,13%
CCc1ccc(-c2nc(CSCC(=O)NCc3ccco3)c(C)o2)cc1,28µM*,-2%,5%,38%
SMILES,Sm TGR block,TbPYK inhibitor,LmPK inh,RE007 growth inh
COc1ccc(N2C(=O)CC(N3CCN(c4ccccc4)CC3)C2=O)cc1 (configuration not stated),-27%,-1%,-5%,-7%
O=C(NCCC1=CCCCC1)C(=O)NCc1ccccc1,14%,3%,2%,1%
COCCCn1c(SCC(=O)N2CC(=O)Nc3ccccc32)nnc1-c1ccoc1C,0%,2%,7%,7%
CC(/C=N/n1c(-c2ccc(Cl)cc2)n[nH]c1=S)=C\c1ccco1,-18%,?,3%,.
Cc1cc(C(c2nnnn2Cc2ccccc2)N2CCOCC2)c(C)n1-c1ccc2c(c1)OCO2 (configuration not stated),10µM*,-32%,2%,1%
CCn1c(C(=O)N2CCCC(C(=O)N3CCN(c4cc(C)ccc4C)CC3)C2)cc2sccc21 (configuration not stated),8%,0%,.,.
O=C(CCc1cn2ccccc2n1)NC1CCCc2c1cnn2-c1ccccc1F (configuration not stated),-25%,-4%,1%,-5%
O=C(CCCCCn1c(SCc2ccncc2)nc2ccccc2c1=O)NCc1ccco1,45µM*,-8%,7%,7%
O=C(Nc1ccc2c(c1)N(C1CCCC1)C(=O)c1ccccc1S2)c1ccccc1F,5%,0%,.,.
CCOc1ccccc1NC(=O)c1nc(S(=O)(=O)Cc2cccc(C)c2)ncc1Cl,7.1µM*,-8%,-6%,4%
CC1(C)CC2(C)OC(=N)C1(C#N)C2(C#N)C#N (configuration not stated),13µM*,-2%,1%,-4%
Brc1cccc(-c2nnc(CN3CCN(c4ccccn4)CC3)o2)c1,6%,2%,.,.
O=C(c1ccco1)N1CCN(CC(O)COc2ccc(Br)cc2)CC1 (configuration not stated),45µM*,2%,6%,8%
CC(/C=N/n1c(-c2cc(C)[nH]n2)n[nH]c1=S)=C\c1ccco1,13µM*,?,7%,2%
Cn1c(=O)c2c(nc(NN=C3CCCCC3)n2C)n(C)c1=O,13µM*,-2%,-15%[11.5 µM],-25%
CCOC(=O)C1=C(c2ccccc2)OC(N)=C(C#N)C1c1cccs1 (configuration not stated),45µM*,-25%,6%,13%
Cc1ccc(NC2CC(=O)N(Cc3ccccc3)C2=O)cc1 (configuration not stated),41%,2%,1%,-17%
CCOC(=O)C(N)CSC1CC(=O)N(c2ccc(OCC)cc2)C1=O (configuration not stated),45µM*,3%,1%,?
Oc1c(Br)cc(Br)cc1CNc1cccc2cccnc12,1.8µM*,-7%,0%,?
Cc1ccc(NC(=O)CC2SC3=NCCN3C2=O)cc1 (configuration not stated),7.9µM*,2%,0%,5µM*
COc1ccc(/C=C/C2=CC(C)(C)NC(=S)N2)cc1OC,2.8µM*,-3%,-1%[11.5 µM],3%
COc1ccc(-c2nc(CS(=O)CC(=O)NC3CCC(C)CC3)c(C)o2)cc1OC (configuration not stated),35µM*,-1%,-4%,-2%
NC(=O)c1ccccc1N/C=C/C(=O)c1cccs1,-30%,-14%,16µM*,?
CN1CCN(c2ccc(NC(=S)NC(=O)/C=C/c3ccco3)cc2)CC1,50µM*,-2%,2%,?
c1coc(Cn2nnnc2CN2CCN(C3CCCC3)CC2)c1,32µM*,-1%,0%,-20%
SMILES,Sm TGR block,TbPYK inhibitor,LmPK inh,RE007 growth inh
COc1ccc(CNC(=O)c2ccc(Cn3c(=O)c4cccn4c4cccnc43)cc2)c(OC)c1,-5%,0%,.,.
O=C(Nc1ccc2nc(-c3ccco3)c(-c3ccco3)nc2c1)N1CCCCCC1,0.71µM*,?,1%,-1%
COc1ccc(C[C@H]2CN3C(=NC[C@@H]3C)N2CCNC(=O)CCC2CCCCC2)cc1,16µM*,0%,4%,7%
COc1cccc(-n2c(SCc3ccc(F)cc3)nc3c([nH]c4ccccc43)c2=O)c1,5%,5%,.,.
C#CCC(Cc1cnc2nc(N)nc(N)c2n1)c1ccc(C(=O)N[C@@H](CCC(=O)O)C(=O)O)cc1 (some centres not stated),.,-3%,.,.
COC(=O)CCn1c(C)cc(C(=O)COc2ccccc2C(N)=O)c1C,-13%,3%,-5%,7%
CO[C@@H]1[C@@H](OC2OC(C)C(OC3CC(C)(O)C(O)C(C)O3)C(N(C)C)C2O)[C@@H](CC=O)C[C@@H](C)[C@@H](OC2CCC(N(C)C)C(C)O2)/C=C/C=C/C[C@@H](C)OC(=O)C[C@H]1OC(C)=O (some centres not stated),.,1%,.,.
C/C(=N\Nc1ccc(S(N)(=O)=O)cc1[N+](=O)[O-])c1ccco1,40µM*,0%,-5%,4%
